NPSR antagonist = blocks cAMP signaling of the human neuropeptide S receptor; Q6W5P4; CHO-NPSR cells, cAMP TR-FRET, antagonist mode; Potency, µM (highest dose often 38.3 µM), without a hit: at the top dose activity change, negative = inhibition, hits mostly inhibitors; 220,000 tested, 1% active; note: potency is the fitted concentration of half-maximal effect; % is set by controls: 0 for no effect and ±100 for the full control effect; nearly all actives have a fitted effect of over 50% in size
Target sequence (Q6W5P4 whole entry, looked up): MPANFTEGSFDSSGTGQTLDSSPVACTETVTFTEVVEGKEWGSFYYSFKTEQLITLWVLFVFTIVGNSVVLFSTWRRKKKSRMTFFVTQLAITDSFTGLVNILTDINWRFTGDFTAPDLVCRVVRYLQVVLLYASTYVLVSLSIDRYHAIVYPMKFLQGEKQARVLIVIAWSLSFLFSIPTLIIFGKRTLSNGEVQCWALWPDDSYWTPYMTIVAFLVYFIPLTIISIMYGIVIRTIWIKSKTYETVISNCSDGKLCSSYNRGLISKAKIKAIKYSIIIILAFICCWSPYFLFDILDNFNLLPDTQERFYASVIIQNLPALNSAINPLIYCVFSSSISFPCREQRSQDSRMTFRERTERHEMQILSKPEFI
BRCA1 expr act = activators of BRCA1 expression. MCF7-BRCA1-FFLuc reporter, luminescence, 48 h; response scale: scaled: vehicle 0%, 10 µM genistein 100%. Potency, µM (highest dose often 46.1 µM), inactives show at the top dose activation, most hits filed as activators. 380,000 tested, 1.1% active. AID 624202; note: potency is the fitted concentration of half-maximal effect; nearly all actives have a fitted effect of over 80% in size
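MCF7 cells carrying a BRCA1-firefly luciferase reporter (2000 cells/well, phenol-red free MEM) were attached for 2 h at 37 °C, then given compounds for 48 h. Luminescence was read 15 min after luciferase reagent; activity normalized to genistein (10 microM) and DMSO.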
Giardia kill = Giardia lamblia killing. activity change, % at 7.66 µM, hits read low. 340,000 tested, 0.15% active. Giardia lamblia trophozoite viability. AID 540267; in the data active = activity change below about -80%; inconclusive = between about -30% and that limit;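 note: parasites exposed to compound for two days anaerobically before the ATP read; % is set by controls: 0 for no effect and ±100 for the full control effect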
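Giardia trophozoites, 100 cells per well, were exposed to compounds for 48 hrs at 37 deg C under anaerobic conditions; viability was then read as ATP content by bioluminescence after 15-30 min at room temperature.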
RXFP1 antag = RXFP1 (human) relaxin receptor antagonism | activity change, negative = inhibition, % at 57.5 µM | HEK293-RXFP1, relaxin-stimulated cAMP HTRF, 30 min; active compounds read low | Q9HBX9 | AID 1259400 | 350,000 tested, 0.59% active;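 active = activity change of -60% or lower, but not beyond a set lower limit; inconclusive = change between -60% and -40%, or beyond the set limit; inactive = change above -40%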; note: % is set by controls: 0 for no effect and ±100 for the full control effect
RXFP1 ag = activates the human relaxin receptor RXFP1; HEK293T-RXFP1 cAMP TR-FRET, 30 min; response scale: percent of porcine relaxin response, buffer zero; Potency, µM (top dose mostly 57.5 µM), for the others: at the highest dose activation, most hits filed as activators; 370,000 tested, 0.3% active; note: potency is the fitted concentration of half-maximal effect; % is set by controls: 0 for no effect and ±100 for the full control effect; nearly all actives have a fitted effect of over 60% in size
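Agonist response is measured as cAMP accumulation in an RXFP1-transfected HEK293T line under PDE4 inhibition. Values are scaled between buffer-only and 29 nM porcine relaxin, and EC50s come from standard Hill equation fits.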
IL-2 act = activates IL-2 in a cell-based reporter assay | 360,000 tested, 0.065% active | IL-2 activation reporter assay, cell-based qHTS; stimulated with anti-CD3/CD4/CD28 beads; in transgenic mouse T cells | activation, % (series mostly up to about 46 µM); in the data active = activation above about 50%; inconclusive = mostly about 30% to 49%; note: 0% is about no effect
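Unstimulated transgenic mouse T cells; 60-min compound exposure; bead-based TCR/CD4/CD28 stimulation; 18 h culture, 37 degrees C; dual fluorescence (EGFP, DsRed) plate cytometry.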
Numbers without * were called inactive; ? = inconclusive; . = no result shown; [ ] = dose if it differs, or a comment. Compounds with a hit are over-represented: about 1.9% of the library has one in this group of screens. Unless noted, calls come from the whole dose curve; as a rule, active = well fitted curve in the direction sought with a large enough effect; inconclusive = small, poorly fitted or top-dose-only effect, or another doubt; inactive = no such curve, though single readings can be large; an effect the other way counts as inactive or inconclusive.

SMILES	NPSR antagonist	BRCA1 expr act	Giardia kill	RXFP1 antag	RXFP1 ag	IL-2 act
O=C(Nc1ccc(F)cc1F)c1ccc2ncsc2c1	.	5.01µM*	18.6	-5.3	0.1%	-1.6
COC(=O)c1ccccc1NC(=O)c1cnn2c1NC(=C1CC1)C=C2C(F)F	.	-23.6%	.	.	.	.
O=C(CCc1nnc2ccc(N3CCC4(CC3)OCCO4)nn12)NCc1ccc(F)cc1	.	-1.6%	23.7	21.8	15.8µM*	0.4
COc1ccc(NC(=O)COc2cccnc2[N+](=O)[O-])cc1OC	9.2%	-0.3%	-20.7	-1.3	-0.5%	-0.7
O=C(O)c1ccc(COc2ccccc2C=C2C(=O)c3ccccc3C2=O)cc1	1.4%	-14.8%	11.9	-60.3*	-0.7%	0.0
Cc1cc(OC(C)C(=O)N(Cc2ccco2)C2CCS(=O)(=O)C2)ccc1Cl (configuration not stated)	.	-9.6%	16.9	5.3	0.3%	-2.5
COC(=O)C1=C(C)NC(COC(N)=O)=C(C(=O)OC(C)C)C1c1cccc(Cl)c1Cl (configuration not stated)	.	.	.	-25.0	.	.
O=C(Nc1ccc(N2CCN(Cc3ccccc3F)CC2)cc1)c1ccc([N+](=O)[O-])o1	.	-91.7%	-96.3*	-9.1	-2.7%	0.0
Cc1ccc(S(=O)(=O)Nc2cc(Br)cc3cccnc23)cc1	.	-67.2%	9.6	.	.	.
CCOC(=O)c1ccc(NC(=S)Nc2ccccc2)cc1	9.9%	71.7%	-12.5	-9.3	-0.7%	-2.6
Ic1ccc(/C=C2\C=Cc3ccccc32)cc1	.	12.5%	.	.	.	.
CCOC(=O)c1ccc(CNCc2ccccc2)cc1	7.2%	11.2µM*	-4.1	8.6	0.0%	-0.2
CN(C)S(=O)(=O)Nc1ccc(-c2cn3ccsc3n2)cc1	.	11.2µM*	.	.	21.7%	.
COc1ccc(NC(=S)NC(=O)c2ccccc2Cl)cc1	-2.8%	12.6µM*	26.5	-2.3	-2.9%	-0.4
COc1cc2nc(N3CCOCC3)nc(NC3CCN(C)CC3)c2cc1OC	.	4.8%	.	.	.	.
CCCCC(=O)N1C/C=C\C(c2ccc(OC)cc2)N(Cc2ccc(F)cc2)C(=O)C1C (configuration not stated)	.	.	37.7	.	.	.
COc1ccc(C2=CC(=O)N(Nc3ccccc3)C2=O)cc1	-9.6%	-2.0%	?	?	2.4%	-4.9
O=C(NCc1cccs1)c1ccc(N2CCCCC2)nc1	-19.6%[46.1 µM]	7.94µM*	4.3	-14.4	-0.1%	0.8
COc1cccc2sc(N(Cc3cccnc3)C(=O)C3CCCCC3)nc12	.	.	.	-13.3	0.0%	.
Cc1cccc(NC(=O)c2ccc(OCC3CCCO3)cc2)c1C (configuration not stated)	1.0%	14.1µM*	6.8	-7.7	6.5%	0.0
O=C(NNC(=O)c1ccccc1Cl)c1ccc2c(c1)OCCO2	.	7.08µM*	0.0	0.5	.	1.6
Cc1ccc(Cn2c(=O)c3cccnc3n(Cc3ccc(F)cc3)c2=O)cc1	.	-6.1%	.	.	0.3%	.
O=C(N/N=C/c1ccc([N+](=O)[O-])s1)C(O)c1ccccc1 (configuration not stated)	0.9%	-81.9%	?	-2.4	-0.4%	1.7
Cc1cccc(OCC(=O)Nc2cc(-c3nc4cc(Cl)ccc4o3)ccc2C)c1	.	5.6%	.	.	.	.
O=C(CCS(=O)(=O)c1nc(-c2cccs2)cc(C(F)(F)F)n1)Nc1ccc(F)c(Cl)c1	.	.	.	-60.2*	0.2%	.
SMILES	NPSR antagonist	BRCA1 expr act	Giardia kill	RXFP1 antag	RXFP1 ag	IL-2 act
COc1ccc(CNc2ncnc3nc[nH]c23)cc1OC	.	6.2%	15.4	.	.	.
Nc1cc(N)nc(SCCOc2ccccc2)n1	4.0%[46.1 µM]	12.6µM*	15.9	-3.0	-0.8%	0.0
O=C(NCC1COc2ccccc2O1)c1ccccc1 (configuration not stated)	3.5%[46.1 µM]	7.94µM*	16.9	21.2	0.0%	2.3
O=C(Nc1ccc2c(c1)OCO2)c1ccccc1	.	?	-3.8	-10.8	-2.8%	0.4
NC(=O)c1nc(Nc2ccccc2)sc1NC(=O)c1ccccc1Br	.	.	.	?	8.0%	.
CC(=O)c1cccc(NC(=O)N2CCC(CN3CCCCC3)CC2)c1	.	.	.	-5.2	0.0%	.
CCCCCCCCn1ccc(=N)cc1	-20.2%	-63.9%	-11.6	18.8	0.8%	-0.8
Cc1ccc2nc(-c3ccc(C)o3)c(Nc3ccc(Cl)cc3)n2c1	.	0.0%	-6.6	.	.	.
COCc1cc(C)nc2c1C(=O)NC(c1ccc(F)cc1)N2Cc1ccccc1 (configuration not stated)	.	.	.	3.2	23.8%	.
O=C(O)/C=C\C(=O)Nc1ccccc1C#Cc1ccc(Br)cc1	12.6µM*	-11.5%	0.7	-0.6	2.6%	0.7
O=c1[nH]cnc2sc(-c3ccccc3)cc12	-6.8%[46.1 µM]	12.6µM*	-1.4	-5.7	2.5%	-1.6
O=C1NC(c2ccccc2)(c2ccccc2)C(=O)N1COP(=O)(O)O	.	.	.	-8.6	.	.
CC1=C(C(=O)Nc2ccc(C)cc2C)C(CC(C)C)n2nc(SCc3ccccc3C)nc2N1 (configuration not stated)	.	-3.3%	.	.	2.6%	.
COc1ccc2[nH]c(C)c(C(=O)CN(C)CC(OC)OC)c2c1	.	-5.1%	.	.	.	.
CCOC(=O)c1ccc(N/C=C/C(=O)c2ccc(OC)cc2)cc1	-4.1%[46.1 µM]	54.5%	1.7	12.8	1.2%	-2.4
CC(C)(C)C(=O)N1CCN(c2ccc(NC(=O)c3ccc([N+](=O)[O-])o3)cc2)CC1	.	-91.1%	-81.1*	11.6	2.7%	-0.4
COc1ccc(-c2cc(C(=O)NCc3ccco3)c3ccccc3n2)cc1OC	.	-16.7%	11.3	12.2	.	-0.4
O=C1NC(=Nc2ccccc2)S/C1=C\C=C\c1ccco1	-40.8%	-19.8%	4.6	-102.0*	1.3%	3.6
CCC(CO)Nc1ccn2nc(-c3ccccc3)cc2n1 (configuration not stated)	.	3.55µM*	.	.	.	1.1
O=C1S/C(=C\c2ccc(O)c([N+](=O)[O-])c2)C(=O)N1Cc1cccc([N+](=O)[O-])c1	52.7%	-64.8%	-81.5*	0.8	1.6%	1.5
O=C(CSc1nc2ccccc2[nH]1)Nc1ccc2c(c1)OCCO2	-5.9%[46.1 µM]	10µM*	7.3	11.0	1.8%	-0.6
COc1ccc(-c2nnc(SC(C)C(=O)Nc3ccc4c(c3)OCCO4)o2)cc1 (configuration not stated)	-9.9%[46.1 µM]	10µM*	-7.2	-10.4	-0.5%	-1.0
Cc1ccc(NC(=O)Nc2ccc3c(c2)nnn3C)cc1C	.	2.82µM*	-22.6	2.4	7.4%	-2.0
CC(C)(C)C(=O)NCCc1nc2ccccc2n1CCCCOc1ccc(Cl)cc1	.	.	.	-84.9*	-1.0%	.
COc1cc2c(NC3CCN(C)CC3)nc(N3CCCN(C)CC3)nc2cc1OCc1ccccc1	.	-59.1%	.	.	.	.
CC(=O)Oc1ccc2c(c1)CC[C@@H]1[C@@H]2CC[C@]2(C)[C@@H](O)CC[C@@H]12	.	.	.	-21.7	.	.
COc1ccc2c(c1)CC/C(=C\Nc1ccc3c(c1)OCO3)C2=O	-19.0%[46.1 µM]	3.16µM*	-13.8	3.7	-0.4%	-1.3
O=C(Nc1cccc(NC(=O)c2ccccc2Cl)c1)c1ccc([N+](=O)[O-])o1	.	-101.9%	-102.5*	29.9	-1.1%	-3.2
COc1ccc2nc(NC(=O)c3nc(S(=O)(=O)Cc4ccccc4F)ncc3Cl)sc2c1	.	.	.	-82.8*	-1.1%	.
O=C(Nc1ccccc1F)c1ccc2ncsc2c1	.	?	-3.2	1.2	4.3%	1.8
